PubChem BioAssay (EPA / NIEHS)
Several values for one entry are separate records, joined by “and”; a condition that tells them apart may be missing. Equal entries are not always repeated. Inconclusive results are not listed. Some structures have more than one record in an assay (separate samples or runs), and their calls can disagree. Activity calls are given as the source filed them. The calls were made as follows, unless noted: active = hit-call score of the fitted dose curve at least 0.9, where 1 is the maximum; inactive = score below 0.9.

Legend:
[1] = CCTE_Shafer_MEA_acute_cross_correlation_area: CCTE's Neural Acute Assay for Area of Cross Correlation, Shafer Lab (AID 2284024);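 also: area under pooled inter-electrode spike cross-correlation near zero lag as percent change from own baseline; curves fitted for loss of cross-correlation area so actives lower synchrony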
Procedure, shortened: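 Primary rat cortical neurons on 48-well MEA plates (16 electrodes/well) were recorded 40 min at baseline on DIV 13 or 15, then 40 min with compound (0.03-40 uM) at 37 C; cross-correlation area expressed as percent change from baseline.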

[2] = CCTE_Shafer_MEA_acute_synchrony_index: CCTE's Neural Acute Assay for Synchrony, Shafer Lab (AID 2284027);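 also: network synchrony index of spontaneous spiking in primary rat cortical neurons on MEAs; fitted for loss of signal so actives lower synchrony relative to DMSO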
Procedure, shortened: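 Primary rat cortical neurons on 16-electrode MEA wells were recorded 40 min at baseline (DIV 13 or 15) and 40 min after compound (0.03-40 uM) at 37 C. Synchrony index (0-1) expressed as percent change from baseline, versus DMSO.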

[3] = CCTE_Shafer_MEA_dev_per_burst_spike_percent: CCTE's Neural Network Formation Assay for Percent of Spikes in a Burst, Shafer Lab (AID 2284032);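 as to AC50: fitted as a decrease in burst spike percentage below DMSO baseline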
Procedure, shortened: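 Rat primary cortical neurons on 16-electrode MEA wells, dosed from plating day 0 for 12 days with renewal on DIV 5 and 9; spikes-in-bursts percentage averaged over bursting electrodes, collapsed as AUC across days 5, 7, 9, 12; loss direction versus DMSO.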

[4] = CCTE_Shafer_MEA_dev_active_electrodes_number: CCTE's Neural Network Formation Assay for Number of Active Electrodes, Shafer Lab (AID 2284040; active = hit-call score of the fitted dose curve at least 0.9, where 1 is the maximum;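 as to AC50: potency for loss of active electrodes versus DMSO so lower counts are hits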)
Procedure, shortened: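 Rat cortical primary cultures, 1.5 x 10^5 cells/well, PEI-coated MEA, laminin drop. Continuous exposure DIV 0–12; full media/compound change DIV 5, 9. Readout: electrodes with mean firing ≥5 spikes/min; AUC across days; loss vs DMSO.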

[5] = CCTE_Shafer_MEA_dev_burst_rate: CCTE's Neural Network Formation Assay for Burst Rate, Shafer Lab (AID 2284042);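 as to AC50: potency for loss of burst rate below DMSO control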
Procedure, shortened: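 Cells plated, treated day 0; recorded DIV 5, 7, 9, 12; fed and re-treated DIV 5, 9. Endpoint: bursts per recording time, active-electrode well mean, trapezoidal AUC, fitted in decreasing direction against DMSO baseline.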

[6] = CCTE_Shafer_MEA_dev_per_burst_interspike_interval: CCTE's Neural Network Formation Assay for Burst Interspike Interval, Shafer Lab (AID 2284044);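 also: mean spike spacing inside bursts as AUC over recordings on days 5 7 9 12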;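 as to AC50: potency for a decrease of within-burst interspike interval below DMSO level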
Procedure, shortened: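 Rat cortical primary cultures, 16 electrodes/well; compound from plating, renewed with full media change DIV 5 and 9. Spikes via adaptive detector; per-burst ISI well-mean over active bursting electrodes; AUC of DIV 5/7/9/12 recordings; loss-direction fit vs DMSO.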

[7] = CCTE_Shafer_MEA_dev_burst_duration_mean: CCTE's Neural Network Formation Assay for Mean Burst Duration, Shafer Lab (AID 2284045);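 as to AC50: curve fitted for loss meaning shorter burst duration than DMSO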
Procedure, shortened: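 Primary rat cortical neurons on 48-well 16-electrode MEA plates, exposed from day 0 with renewal at DIV 5 and 9; spontaneous activity recorded on days 5, 7, 9, 12. Well-mean burst duration across bursting electrodes, collapsed as trapezoidal AUC; DMSO baseline.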

[8] = CCTE_Shafer_MEA_dev_interburst_interval_mean: CCTE's Neural Network Formation Assay for Mean Interburst Interval, Shafer Lab (AID 2284046);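 also: well-mean interburst interval of bursting electrodes as AUC over four recording days; curve fitted for decrease in interburst interval relative to DMSO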
Procedure, shortened: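 Developing rat cortical networks on 48-well MEAs receive compound from the day of plating. Burst intervals from each active electrode are averaged per well, and AUC over the recording days is fitted in the negative direction against DMSO.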

[9] = CCTE_Shafer_MEA_dev_inter_network_spike_interval_mean: CCTE's Neural Network Formation Assay for Mean Inter-network Spike Interval, Shafer Lab (AID 2284047);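 as to AC50: potency for a decrease in mean inter-network spike interval below DMSO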
Procedure, shortened: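 Rat cortical cultures, 1.5 x 10^5 cells/well on 48-well MEA plates; continuous exposure days 0–12, medium and compound refreshed DIV 5, 9. Mean time between consecutive network-spike peaks; AUC across DIV 5/7/9/12; DMSO baseline, negative fitting direction.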

[10] = CCTE_Shafer_MEA_dev_network_spike_number: CCTE's Neural Network Formation Assay for Number of Network Spikes, Shafer Lab (AID 2284048);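 also: synchronized bursts across electrodes counted on days 5 7 9 12 and integrated as AUC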;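 as to AC50: fit as a loss of signal meaning fewer network spikes than DMSO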
Procedure, shortened: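 Primary rat cortical neurons on PEI/laminin 48-well MEA plates, dosed from plating day 0 for 12 days, renewed at DIV 5 and 9. Network spike counts recorded DIV 5, 7, 9, 12, collapsed as trapezoidal AUC; DMSO baseline.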

[11] = CCTE_Shafer_MEA_dev_network_spike_peak: CCTE's Neural Network Formation Assay for Mean Number of Electrodes in Network Spike, Shafer Lab (AID 2284049);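 as to AC50: fitted for loss of signal meaning fewer electrodes in network spikes than DMSO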
Procedure, shortened: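 Network-spike peak electrode count from recordings on days 5, 7, 9 and 12 was combined as trapezoidal area under the curve. Rat cortical cultures were treated continuously from plating, with compound renewed at each feed (DIV 5, 9); fits versus DMSO.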

[12] = CCTE_Deisenroth_AIME_384WELL_CTox_Active: Cytotoxicity Assessment (CTOX) in CCTE's 384-well Estrogen Receptor Transactivation Assay with AIME metabolic competence (metabolism positive), Deisenroth Lab (AID 2284037; active = hit-call score of the fitted dose curve at least 0.9, where 1 is the maximum;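 also: chemicals first conditioned 2 h by alginate-bound induced rat liver S9 before cells; activity means signal loss indicating cell death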)
Procedure, shortened: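 Chemicals pre-incubated 2 hours with alginate-immobilised phenobarbital/beta-naphthoflavone-induced male Sprague Dawley rat liver S9, then conditioned medium applied 24 hour to VM7Luc4E2 cells. Viability by fluorogenic protease substrate; 10-point series 0.002 - 200 uM.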

[13] = CCTE_Deisenroth_AIME_384WELL_CTox_Inactive: Cytotoxicity Assessment (CTOX) in CCTE's 384-well Estrogen Receptor Transactivation Assay without AIME metabolic competence (metabolism negative), Deisenroth Lab (AID 2284039; active = hit-call score of the fitted dose curve at least 0.9, where 1 is the maximum;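 also: cell viability via live-cell protease substrate cleaved to fluorescent probe; cells exposed 24 h to medium preincubated 2 h with alginate-water beads without S9; loss of fluorescence signal means loss of viability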)
Procedure, shortened: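 Metabolism-negative arm: chemicals (10-point, 0.002 - 200 uM) preincubated 2 h with alginate-water lids, medium moved onto VM7Luc4E2 cells for 24 h. Fluorescent live-cell protease readout; bidirectional curve fit.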

[14] = molecular target: Estrogen receptor (Homo sapiens) (UniProt P03372); assay: CCTE_Deisenroth_AIME_384WELL_LUC_Shift: CCTE's 384-well Estrogen Receptor Transactivation Assay with AIME metabolic competence data shift (ERTA luciferase; difference in metabolism positive and negative), Deisenroth Lab (AID 2284041);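 also: shift is response with S9 minus without S9 so positive means metabolism raised ER signal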
Procedure, shortened: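 Chemicals (0.002–200 uM, 10 points) pre-incubated 2 h with alginate-encapsulated induced male Sprague Dawley rat liver S9 or S9-free, then medium applied 24 h to VM7Luc4E2 cells; luciferase. Endpoint is per-concentration difference, S9-positive minus negative.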

[15] = molecular target: Estrogen receptor (Homo sapiens) (UniProt P03372); assay: CCTE_Deisenroth_AIME_384WELL_LUC_Inactive: CCTE's 384-well Estrogen Receptor Transactivation Assay without AIME metabolic competence (ERTA luciferase; metabolism negative), Deisenroth Lab (AID 2284038; active = hit-call score of the fitted dose curve at least 0.9, where 1 is the maximum;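 also: VM7Luc4E2 breast cells given medium preincubated 2 h with S9-free microspheres; hits raise estrogen receptor luciferase signal so potencies reflect agonists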)
Procedure, shortened: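 Chemicals (10-point series, 0.002 - 200 uM) were incubated 2 hours with alginate-water microsphere lids lacking S9, then the conditioned medium was transferred to VM7Luc4E2 breast cells for 24 hour. Luciferase induction was read by bioluminescence, fitted upward relative to 17beta-estradiol.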

[16] = molecular target: Estrogen receptor (Homo sapiens) (UniProt P03372); assay: CCTE_Deisenroth_AIME_384WELL_LUC_Active: CCTE's 384-well Estrogen Receptor Transactivation Assay with AIME metabolic competence (ERTA luciferase; metabolism positive), Deisenroth Lab (AID 2284030; active = hit-call score of the fitted dose curve at least 0.9, where 1 is the maximum)
Procedure, shortened: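 Test chemicals (10-point series, 0.002 - 200 uM) were preincubated 2 hours with alginate-immobilized phenobarbital/beta-naphthoflavone-induced male Sprague Dawley rat liver S9; conditioned medium then went onto VM7Luc4E2 breast cells for 24 hour. Luciferase gain-of-signal fitted relative to 17beta-estradiol.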

Measured: AC50

Chain of Estrogen receptor (Homo sapiens) (P03372 whole entry, looked up): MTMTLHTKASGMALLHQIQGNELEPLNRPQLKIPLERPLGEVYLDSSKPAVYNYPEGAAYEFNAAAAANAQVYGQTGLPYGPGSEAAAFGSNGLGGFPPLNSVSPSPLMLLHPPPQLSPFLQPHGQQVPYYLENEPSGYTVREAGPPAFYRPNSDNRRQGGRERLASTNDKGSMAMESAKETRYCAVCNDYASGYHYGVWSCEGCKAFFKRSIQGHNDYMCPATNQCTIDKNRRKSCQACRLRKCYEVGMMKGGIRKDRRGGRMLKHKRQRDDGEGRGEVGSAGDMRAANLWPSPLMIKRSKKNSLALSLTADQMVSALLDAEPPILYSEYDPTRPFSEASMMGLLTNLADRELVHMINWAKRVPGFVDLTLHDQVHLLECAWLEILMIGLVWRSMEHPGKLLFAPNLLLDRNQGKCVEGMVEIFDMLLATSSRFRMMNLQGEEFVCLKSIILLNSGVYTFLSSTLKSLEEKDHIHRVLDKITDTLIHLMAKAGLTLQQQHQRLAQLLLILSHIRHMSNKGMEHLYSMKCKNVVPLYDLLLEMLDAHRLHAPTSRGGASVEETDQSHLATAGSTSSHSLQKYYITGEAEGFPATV

N#Cc1nn(-c2c(Cl)cc(C(F)(F)F)cc2Cl)c(N)c1S(=O)C(F)(F)F (stereo not given)
inactive: [1] | [3] | [4] | [5] | [6] | [7] | [8] | [9] | [10] | [11]
active: [2] 33.4 µM and 23.4 µM

CCOc1cc(Oc2ccc(C(F)(F)F)cc2Cl)ccc1[N+](=O)[O-]
active: [3] 12.8 µM | [4] 4.91 µM | [5] 9.62 µM | [6] 11.4 µM | [7] 6.99 µM | [8] 4.76 µM | [10] 6.09 µM | [11] 6.67 µM
inactive: [12] | [13] | [14] | [9]

C=CCC1=C(C)C(OC(=O)C2C(C=C(C)C)C2(C)C)CC1=O (stereo not given)
inactive: [1] | [3] | [15] | [14] | [5] | [6] | [7] | [8] | [9] | [10]
active: [2] 5.52 µM and 2.93 µM | [3] 14.8 µM | [4] 10 µM and 14.8 µM | [10] 1.15 µM | [11] 2.93 µM and 14.8 µM

CC1=C(C(=O)Nc2ccccc2)SCCO1
inactive: [16] | [15] | [14]

CO/C=C(/C(=O)OC)c1ccccc1Oc1cc(Oc2ccccc2C#N)ncn1
inactive: [1]
active: [2] 10.7 µM | [3] 1.64 µM and 1.26 µM | [4] 1.52 µM and 1.07 µM | [5] 1.14 µM and 1.39 µM | [6] 2.3 µM and 2.54 µM | [7] 1.55 µM and 2.03 µM | [8] 2.29 µM and 1.06 µM | [9] 1.64 µM and 17 nM | [10] 948 nM and 767 nM | [11] 1.48 µM and 1.44 µM

CCCCNC(=O)n1c(NC(=O)OC)nc2ccccc21
inactive: [5] | [6] | [7] | [8] | [9] | [10]
active: [3] 15 µM | [4] 15 µM | [11] 15 µM

N#Cc1cc(Br)c(O)c(Br)c1
inactive: [12] | [13] | [14]

COc1cnc(OC)n2nc(NS(=O)(=O)c3c(OCC(F)F)cccc3C(F)(F)F)nc12
active: [16] 21.2 µM | [15] 13.7 µM | [14] 28 µM
inactive: [12] | [13]

C=CC1(C)OC(=O)N(c2cc(Cl)cc(Cl)c2)C1=O (stereo not given)
active: [15] 63.4 µM | [4] 50 µM | [14] 42.4 µM | [11] 50 µM
inactive: [16] | [3] | [13] | [5] | [6] | [7] | [8] | [9] | [10]

CCc1nn(C)c(C(=O)NCc2ccc(C(C)(C)C)cc2)c1Cl
inactive: [13] | [14]
active: [12] 1.82 µM
